The text below walks through data of PubChem BioAssay (NCATS).

The nature of assay [1]: qHTS assay for measurement of the activity of small molecule inhibitors on Zika virus induced Caspase-3 activity in human astrocytoma cells (AID 1224859).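 Further: plate controls were ZIKV-infected untreated cells for no effect and uninfected cells for full effect.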 An outline of the steps: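 Caspase activation in ZIKV-infected SNB-19 cells (2 FFU/cell, 6 h) measured by Caspase-Glo 3/7 luminescence after 30 min RT; compound pre-incubated 1 h; normalised to uninfected and infected controls.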

The nature of assay [2]: qHTS assay to identify small molecule inhibitors of chordoma cells - UCH-1 (AID 1259355). Further: nearly all actives have a fitted effect of over 55% in size. Further: potency means the concentration at half of the fitted maximal effect; series mostly up to about 46 µM. An outline of the steps: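 Luminescent ATP read-out (CellTiter-Glo, 30min at room temperature) measured viability of UCH-1 cells exposed for 48hr to test drugs at 15 concentrations, co-dosed with a five-agent combination of auranofin, camptothecin, doxorubicin, rubitecan and topotecan.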

Assay [3] can be described thus: qHTS assay to identify small molecule inhibitors of chordoma cells - UCH-2 (AID 1259356). Further: potency means the concentration at half of the fitted maximal effect. On activity change, negative = inhibition: series mostly up to about 46 µM; on the % scale 0 is the no-effect control and ±100 the full control effect.
Assay [4] in a line: P-glycoprotein substrates identified in KB-8-5-11 adenocarcinoma cell line, qHTS therapeutic library screen (AID 1346987). Further: nearly all actives have a fitted effect of over 65% in size. Further: potency means the concentration at half of the fitted maximal effect. The essentials: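 KB-8-5-11: colchicine-selected sub-line of KB-3-1 over-expressing P-gp; assay medium lacked colchicine. 72 h drug exposure at 37 degree C, CellTiter-Glo.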
Assay [5] can be described thus: NS1 protein of Zika virus - qHTS assay to identify small molecule inhibitors in human HEK 293 cells (AID 1347053). Further: nearly all actives have a fitted effect of over 55% in size. Further: potency means the concentration at half of the fitted maximal effect.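 On activity change, negative = inhibition: series mostly up to about 46 µM; plate controls were infected untreated cells for no effect and uninfected cells for full effect.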 An outline of the steps: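 Following 20 h seeding, HEK 293 cells took compound, then 1 h later ZIKV MR766 (MOI = 0.5). Incubation ran 24 h at 37 C before TR-FRET detection of NS1; a drop in signal indicates inhibition.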
Assay [6] can be described thus: qHTS of pediatric cancer cell lines to identify multiple opportunities for drug repurposing: Primary screen for TC32 cells (AID 1347089). Further: nearly all actives have a fitted effect of over 60% in size. Further: potency means the concentration at half of the fitted maximal effect. On activity change, negative = cytotoxic: on the % scale 0 is the no-effect control and ±100 the full control effect. The essentials: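 Luminescent ATP read-out (CellTiter-Glo) of metabolically active TC32 cells after 48 h exposure. Concentration-response curves came from 11-point (MIPE, 0.78 nM–46 µM) or 8-point (NPC, 0.59 nM–46 µM) primary titrations; follow-up used 11 points.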

Assay [7] is described as follows: qHTS of pediatric cancer cell lines to identify multiple opportunities for drug repurposing: Primary screen for DAOY cells (AID 1347090). Further: nearly all actives have a fitted effect of over 55% in size. Further: potency means the concentration at half of the fitted maximal effect.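 On activity change, negative = cytotoxic: series mostly up to about 46 µM; plate controls were DMSO for no effect and bortezomib for full effect.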 The essentials: (§1)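 Eight- or eleven-point concentration series, 48 h treatment at 37 degrees C in growth media; readout CellTiter-Glo luminescence. Potency and efficacy were taken from the concentration-response curves.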
Assay [8] in a line: qHTS of pediatric cancer cell lines to identify multiple opportunities for drug repurposing: Primary screen for SJ-GBM2 cells (AID 1347091).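 Further: plate controls were DMSO neutral control for no effect and bortezomib for full effect.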 An outline of the steps: as §1
The nature of assay [9]: qHTS of pediatric cancer cell lines to identify multiple opportunities for drug repurposing: Primary screen for A673 cells (AID 1347092). Further: nearly all actives have a fitted effect of over 45% in size. Further: potency means the concentration at half of the fitted maximal effect. On activity change, negative = cytotoxic: on the % scale 0 is the no-effect control and ±100 the full control effect. The essentials: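 Cell viability of A673 measured by CellTiter-Glo ATP luminescence after 48 hours compound exposure. Dilution series spanned 0.78 nM to 46 µM (MIPE, 11-point) or 0.59 nM to 46 µM (NPC, 8-point); bortezomib 2.3 uM positive control.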

Assay [10] in a line: qHTS of pediatric cancer cell lines to identify multiple opportunities for drug repurposing: Primary screen for BT-37 cells (AID 1347094). Further: potency means the concentration at half of the fitted maximal effect.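 On activity change, negative = cytotoxic: series mostly up to about 57 µM; plate controls were DMSO for no effect and bortezomib for full effect.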 An outline of the steps:
(§2)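 Cells plated at 500-1,000/well in growth medium, compounds added after 5 h. MIPE tested at 11 points (from 0.78 nM), NPC at 8 points (from 0.59 nM). CellTiter-Glo luminescence after 48 h; concentration-response curves from primary screen.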

The nature of assay [11]: qHTS of pediatric cancer cell lines to identify multiple opportunities for drug repurposing: Primary screen for NB-EBc1 cells (AID 1347095).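 Further: plate controls were DMSO neutral control for no effect and bortezomib for full effect.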 An outline of the steps: as §2
Assay [12] in a line: qHTS of pediatric cancer cell lines to identify multiple opportunities for drug repurposing: Primary screen for SK-N-MC cells (AID 1347093). Further: potency means the concentration at half of the fitted maximal effect.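 On activity change, negative = cytotoxic: series mostly up to about 46 µM; plate controls were DMSO neutral control for no effect and bortezomib for full effect.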 The essentials:
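Metabolically active cells were quantified by ATP-dependent luminescence (CellTiter-Glo, 15 min at room temperature) following 48 h treatment. Cells had been plated at 500-1,000 per well and settled for 5 h beforehand.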

A number with no mark means an inactive call. Inconclusive results are not listed. Active and inactive are the calls of the source. The call rests on the fitted dose curve; in most records, active means well fitted curve in the direction sought with a large enough effect; inconclusive means small, poorly fitted or top-dose-only effect, or another doubt; inactive means no such curve, though single readings can be large; an effect the other way counts as inactive or inconclusive.

As for `O=C(O)c1ccc(S(=O)(=O)N(Cl)Cl)cc1`, in assay [1], the result was inactive. For the same compound, the Potency entry in assay [2], in assay [3], in assay [4], in assay [5], in assay [6] and in assay [7] was “inactive” each time. Moreover, the Potency entry in assay [8], in assay [9], in assay [10] and in assay [11] was “inactive” throughout.

In the case of `CN1CCC(OC(c2ccccc2)c2ccccc2)CC1`, in assay [1], the compound was called inactive. In addition, the Potency entry in assay [2], in [3], in [4], in assay [5], in assay [6] and in assay [7] was “inactive” each time. The Potency entry in [8], in [9], in [10] and in assay [11] was “inactive” in each case.

Regarding `CCOCCn1c(N2CCCN(C)CC2)nc2ccccc21`, the call in assay [1] was inactive. Further, the Potency entry in assay [2], in [3], in assay [4], in assay [5], in [6] and in assay [7] was “inactive” each time. Besides, the Potency entry in assay [8], in assay [9], in assay [10] and in assay [11] was “inactive” throughout.

On to `NCCNc1cccc2ccccc12`, for which the outcome in assay [1] was inactive. Also, the Potency result in assay [2], in assay [3], in [4], in [5], in assay [6] and in assay [7] was “inactive” throughout. Besides, the Potency entry in assay [8], in assay [9], in assay [10] and in [11] was “inactive” in each case.

For `CCOc1ccccc1C(N)=O`, the compound was classed as inactive in [1]. For the same compound, the Potency result in assay [2], in [3], in assay [4], in [5], in [6] and in assay [7] was “inactive” in each case. Moreover, the Potency result in [9], in assay [12], in assay [10] and in assay [11] was “inactive” each time.

As to `CC(=O)N[C@@H](CCC(=O)O)C(=O)O`, the call in assay [1] was inactive. For the same compound, the Potency result in [2], in [3], in assay [4], in assay [5], in assay [6] and in [7] was “inactive” in each case. Besides, the Potency result in assay [8], in assay [9], in assay [10] and in assay [11] was “inactive” each time.

`CCN[C@@H]1C[C@H](N)[C@@H](OC2OC(CN)=CCC2N)[C@H](O)[C@H]1O[C@H]1OC[C@](C)(O)[C@H](NC)[C@H]1O` (stereo partly specified): the activity change, negative = inhibition in assay [1] was 15.8% [at 0.568 µM]; in [5] it was -23.1% [at 0.593 µM]. Also, the Potency entry in assay [2], in [3] and in assay [4] was “inactive” throughout. Besides, the activity change, negative = cytotoxic is 2.31% [at 0.594 µM] in assay [6]; 1.01% [at 0.597 µM] in assay [7]; 1.88% [at 0.597 µM] in assay [8]; -2.55% [at 0.597 µM] in assay [9]; 5.98% [at 0.745 µM] in [10]; -22.3% [at 0.597 µM] in [11].

Take `COc1ccc(/C=N/NC(=O)c2ccncc2)cc1OC`: the compound was classed as inactive in [1]. Further, the Potency result in assay [2], in [3], in [4], in [5], in assay [6] and in assay [7] was “inactive” in each case. In addition, the Potency result in assay [8], in assay [9], in assay [10] and in [11] was “inactive” in each case.

With `CCN1/C(=C/C=C/c2sc3ccccc3[n+]2CC)Sc2ccccc21`, in [1], the outcome was inactive. For the same compound, the Potency in assay [2] is 7.94 µM (active); in assay [3], 5.8 µM (active); in assay [4], 18.4 µM (active); in [5], 3.55 µM (active); in assay [6], 1.29 µM (active); in [7] it was 1.16 µM (active). In addition, the Potency in assay [9] was 580 nM (active); in assay [12] it was 1.3 µM (active); in [10] it was 1.35 µM (active).

Take `CCCc1ncc(C[n+]2ccccc2C)c(N)n1`: in [1], the outcome was inactive. The Potency result in assay [2], in [3], in [4], in [5], in assay [6] and in assay [7] was “inactive” each time. Also, the Potency entry in assay [8], in assay [9], in assay [10] and in assay [11] was “inactive” each time.

Take `C=C1c2cccc(O)c2C(O)=C2C(=O)[C@]3(O)C(O)=C(C(N)=O)C(=O)[C@@H](N(C)C)[C@@H]3[C@@H](O)[C@H]12`: in assay [1], the result was inactive. The Potency result in assay [2], in [3], in assay [4], in assay [5], in assay [6] and in assay [7] was “inactive” each time. Also, the Potency result in [8], in [12], in assay [10] and in [11] was “inactive” throughout.

On to `CCc1ccc(C(=O)C(C)CN2CCCCC2)cc1` (stereo unspecified), for which the compound was called inactive in [1]. For the same compound, the Potency entry in assay [2], in [3], in assay [4], in assay [5], in assay [6] and in [7] was “inactive” throughout. Also, the Potency entry in assay [8], in assay [9], in [10] and in assay [11] was “inactive” throughout.

With `CC1CCc2c(N3CCC(O)CC3)c(F)cc3c(=O)c(C(=O)O)cn1c23` (stereo unspecified), in assay [1], the call was inactive. In addition, the Potency entry in [2], in assay [3], in [4], in assay [5], in [6] and in assay [7] was “inactive” throughout. Also, the Potency result in assay [9], in assay [12], in assay [10] and in assay [11] was “inactive” throughout.

Regarding `O=C(CCN1CCN2CCCC2C1)N1c2ccccc2Sc2ccc(Cl)cc21` (stereo unspecified), the call in assay [1] was inactive. For the same compound, the Potency entry in [2], in assay [3], in assay [4], in [5], in [6] and in assay [7] was “inactive” each time. Besides, the Potency entry in assay [9], in assay [12], in [10] and in assay [11] was “inactive” throughout.

On to `O=C1OC(CN2CCOCC2)CN1/N=C/c1ccc([N+](=O)[O-])o1` (stereo unspecified), for which the compound was classed as inactive in assay [1]. In addition, the Potency result in [2], in assay [3], in assay [4], in assay [5], in assay [6] and in assay [7] was “inactive” throughout. The Potency result in assay [8], in assay [12] and in assay [10] was “inactive” in each case.

Turning to `O=C(O)C(Cc1cc(I)c(O)c(I)c1)c1ccccc1` (stereo unspecified), the outcome in assay [1] was inactive. Besides, the Potency entry in [2], in assay [3], in assay [4], in assay [5], in assay [6] and in assay [7] was “inactive” throughout. For the same compound, the Potency entry in assay [8], in assay [9], in assay [10] and in assay [11] was “inactive” in each case.

For `CC(C)[C@@H]1CC[C@@H](C)CC1=O`, the result in assay [1] was inactive. In addition, the Potency entry in assay [2], in assay [3], in assay [4], in assay [5], in [6] and in assay [7] was “inactive” in each case. Further, the Potency entry in [8], in assay [9], in [10] and in assay [11] was “inactive” throughout.

Take `C#C[C@]1(O)CC[C@H]2[C@@H]3CCC4=CC(=O)CC[C@@H]4[C@H]3CC[C@@]21CC`: the compound was classed as inactive in assay [1]. The Potency entry in assay [2], in assay [3], in assay [5], in assay [6], in [7] and in assay [9] was “inactive” throughout. The Potency result in [12] and in assay [10] was “inactive” throughout. The Potency in assay [4] was 8.2 µM (active).

As for `CCCCCCCCCCCCCCCCO`, the result in assay [1] was inactive. Further, the Potency result in assay [2], in assay [3], in [4], in [5], in assay [6] and in assay [7] was “inactive” in each case. In addition, the Potency entry in assay [8], in assay [9], in assay [10] and in assay [11] was “inactive” each time.
